Source: PubChem
Yeast superoxide: lowers age-related superoxide in aged yeast cells | S. cerevisiae aged cells, superoxide DHE fluorescence; stronger effect = lower value | superoxide response (% of plate mean), % at 10 µM | hit rate 0.18% among 330,000;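 active = superoxide response under a set limit, about three screen SD below normal, cut at about 65% in these data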;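 note: yeast aged for seven days with compound at 30 °C before DHE staining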
SKKanGAS inh: inhibitors of SKKanGAS S. pyogenes growth in kanamycin (SK-promoter or general growth effect); hit rate 1.3% among 300,000; BacTiter-Glo, 6 h; inhibition, % at 7.5 µM;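 active = mean replicate score, as percent of positive control median, at least 50; inconclusive = mean below 50 but one replicate at or above 50; inactive = mean and every replicate below 50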;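 note: strain carries kanamycin resistance gene driven by streptokinase promoter and grows in 40 µg/ml kanamycin; loss of luminescence reflects streptokinase promoter inhibition or plain growth inhibition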
PolyA inhibitor: blocks polyadenylation in yeast reporter cells; S. cerevisiae SKY197-pL101 polyadenylation reporter, beta-gal luminescence; efflux-impaired pdr1/pdr3 knockout yeast; score 100 = 6 SD above DMSO; activity score, % at 12 µM; hit rate 0.02% among 300,000; AID 1875;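 active = lowest replicate activity score at least 50, where 100 means six control SD above control mean; inconclusive = lowest score under 50 but half or more replicates reach 50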;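 note: yeast exposed to compound for 9 h at 30 °C; higher score means more reporter readthrough which indicates perturbed polyadenylation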
Platelet DG rel: platelet dense granule release activity; human platelet-rich plasma, SFLLRN dense granule ATP release, luminescence; inhibition, %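 (compounds screened at 7.5 µM in platelet-rich plasma)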; hit rate 0.22% among 300,000;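 active = mean replicate score, as percent of positive control, at or above 50; inconclusive = mean below 50 but at least one replicate at or above 50; inactive = mean and every replicate below 50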
Calb FLC: affects C. albicans growth with fluconazole. C. albicans CaCi-2 (fluconazole-resistant clinical isolate) + fluconazole, Alamar Blue growth, 48 h. growth inhibition, % (no concentration beside the values). hit rate 0.57% among 300,000;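 active = growth inhibition above about 58% in most replicates, limit read from the data, passing the limit was not always enough; inconclusive = exactly half the replicates above a set limit; inactive = most replicates below a set limit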;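 note: all wells also contain fluconazole at 8 µg/ml as a sub-toxic cotreatment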
A number is an active result; n = inactive; u = inconclusive; x = not tested or not shown; ! = a repeat was not active. In the library only some 2% were active in any assay of this set; here they are far more common.

SMILES | Yeast superoxide | SKKanGAS inh | PolyA inhibitor | Platelet DG rel | Calb FLC
COC(=O)c1ccc(CNC(=O)COC(=O)c2ccc(N(C)C)cc2)cc1 | n | n | n | n | n
CCOc1ccc(NC(=O)c2ccc3c(c2)OCCO3)cc1S(=O)(=O)N(CC)CC | n | x | x | x | x
CCC(=O)NC(c1ccco1)c1cc(Cl)c2cccnc2c1OC (stereo unspecified) | n | x | x | x | x
CN(C)CCn1nnnc1SCC1=C(C(=O)O)N2C(=O)[C@@H](NC(=O)Cc3csc(N)n3)[C@H]2SC1 | n | x | x | x | x
COc1c(Cl)cc(Cl)cc1/C=C/C(=O)c1ccc(NC(=O)c2cccs2)cc1 | n | n | n | n | n
CC(=O)N1CCc2cc(S(=O)(=O)N3CCc4ccccc43)ccc21 | n | 52 | n | n | n
CCCC(=O)Nc1ccc(N2CCN(C(=O)c3cccs3)CC2)cc1 | n | n | n | n | n
CCN1CCN(C(CNS(=O)(=O)c2ccccc2)c2ccccc2)CC1 (stereo unspecified) | n | n | n | n | n
CC(=O)N(C1=C(Cl)C(=O)c2ccccc2C1=O)C1CCCCC1 | n | 53 | n | n | n
Cc1ccc(-c2nc(-c3ccccn3)no2)cc1 | n | 59.2 | n | 52.4 | n
CCn1c(=O)c(C(=O)Nc2ncccc2O)c(O)c2ccccc21 | n | n | n | n | n
CC(=O)Oc1ccc(-c2nc(-c3cccnc3)no2)cc1 | n | u | n | 79 | n
O=C(Nc1ncc(Cc2cccc(Cl)c2)s1)c1cccs1 | n | 95 | n | n | n
Cc1ccc(S(=O)(=O)/N=C(/c2ccccc2)N2CCOCC2)cc1 | n | n | n | n | n
O=C(NCCO)c1c(O)c2cccc3c2n(c1=O)CC3 | n | n | n | n | n
Cc1nnc(SCC2=C(C(=O)O)N3C(=O)[C@@H](NC(=O)Cn4cnnn4)[C@H]3SC2)s1 | n | 105! | n | n | n
Cc1ccc(S(=O)(=O)c2nc(NN(C)C)sc2Cl)cc1 | n | n | n | n | n
CCc1cccc(C)c1NC(=O)COC(=O)c1cc([N+](=O)[O-])ccc1N1CCOCC1 | n | n | n | n | n
COc1cc(NC(=O)COC(=O)CCOc2ccc(C)cc2)cc(OC)c1 | n | x | n | n | n
O=C(COC(=O)c1ccc2ncsc2c1)Nc1cc([N+](=O)[O-])ccc1Cl | n | x | x | x | x
COc1ccc(C(CNC(=O)Cc2ccc(-c3ccccc3)cc2)N(C)C)cc1 (stereo unspecified) | n | n | n | n | n
Cc1c(Cl)cnc(NC(=O)CSc2nncs2)c1Cl | n | n | n | n | 112
O=Cc1ccc2ccc3cccnc3c2n1 | n | n | n | n | n
CCC[C@@H]1C[C@@H](C(=O)NC(C(C)Cl)[C@H]2O[C@H](SC)[C@H](O)[C@@H](O)[C@H]2O)N(C)C1 (stereo partly specified) | n | 106 | n | n | x
CCCCCCCCO | n | x | x | x | x
SMILES | Yeast superoxide | SKKanGAS inh | PolyA inhibitor | Platelet DG rel | Calb FLC
Fc1cc(F)c(C2SCCN2C(=S)Nc2cccc(C(F)(F)F)c2)c(F)c1 (stereo unspecified) | n | 50 | n | n | n
COc1ccc(N2C(N)=NC(N)=NC23CCCC3)cc1 | n | n | n | n | n
COc1ccc2cc(C(=O)NCc3ccco3)c(=O)oc2c1 | n | n | n | n | n
Oc1ccc(/C=N/Nc2ccc(C(F)(F)F)cn2)c(O)c1 | n | n | n | n | 100.4
Cc1ccc(C(C)NC(=S)NC2CCCCC2)cc1C (stereo unspecified) | n | n | n | n | n
Cc1occc1C(=O)N/N=C/c1ccc(-c2ccccc2)cc1 | n | 55 | n | 93 | n
O=C(NCc1ccc(F)cc1)C(c1ccccc1)N(CC1CCCO1)C(=O)Cn1nnc2ccccc21 (stereo unspecified) | n | n | n | n | 91.6
CCCOc1cccc(C2C(C(=O)c3ccco3)=C(O)C(=O)N2CCN(CC)CC)c1 (stereo unspecified) | n | n | n | n | n
Cc1ccc(C(=O)NNC(=O)CSc2n[nH]c(-c3cccnc3)n2)cc1 | n | n | n | n | n
CC(C)(C)c1ccccc1NC(=O)c1c(O)c2cccc3c2n(c1=O)CC3 | n | n | u | n | 82
CCc1ccc2[nH]c(=O)c(C3C(C#N)=C(N)Oc4c3ccc3cccnc43)cc2c1 (stereo unspecified) | n | 58 | n | n | 110
CC[C@H]1OC(=O)[C@H](C)[C@@H](O[C@H]2C[C@@](C)(OC)[C@@H](O)[C@H](C)O2)[C@H](C)[C@@H](O[C@@H]2O[C@H](C)C[C@H](N(C)C)[C@H]2O)[C@](C)(OC)C[C@@H](C)C(=O)[C@H](C)[C@@H](O)[C@]1(C)O | n | 104 | n | n | n
CC12CCC(C(=O)NNc3ccc([N+](=O)[O-])cc3)(CC1=O)C2(C)C (stereo unspecified) | n | n | n | n | 121
Cc1ccc(N2C(=O)[C@@H]3[C@H](C2=O)[C@H]2C=CC=NN2[C@@H]3C(=O)Nc2ccc(Cl)cc2)cc1 | n | n | n | n | n
Cc1ncc(CO)c(/C=N/NC(=O)c2cc(Br)ccc2O)c1O | n | 92 | n | n | u
CCN1CCN(Cc2ccc(NC(=O)c3cc(NC(=O)c4cc(-c5ccc(OC)cc5)n[nH]4)cc(OC)c3)cc2C(F)(F)F)CC1 | n | 71 | n | n | n
CCCCCCCOc1ccc(-c2ccc(C#N)cn2)cc1 | n | n | n | n | n
CSCCCNC(=S)N(C)CC(=O)Nc1ccc(C)cc1 | n | n | n | n | n
CN(Cc1ccccc1)S(=O)(=O)c1ccc2c(c1)OCCO2 | n | n | n | n | n
COc1ccc(C(=O)CC(=O)C(=O)Nc2cc(OC)ccc2OC)cc1 | n | n | n | n | n
CNc1ccc(OC)cc1-n1cnc(-c2ccc([N+](=O)[O-])cc2)c1 | n | n | n | n | 101.3
CCC(=O)Nc1ccc(OCc2nnc3c4ccccc4c(C)nn23)cc1 | n | n | n | n | n
COC(=O)c1ccc(N2CCC(c3cc(-c4ccc(OC)cc4)n[nH]3)CC2)c([N+](=O)[O-])c1 | n | 90 | n | n | u
CC(/C=C1\SC(=S)N(CCC(=O)Nc2cccc(C(=O)O)c2)C1=O)=C\c1ccccc1 | n | 112 | n | n | n
O=C(c1cc2ccccc2cc1O)N1CCN(c2ccccc2O)CC1 | n | u | n | n | 76.6
SMILES | Yeast superoxide | SKKanGAS inh | PolyA inhibitor | Platelet DG rel | Calb FLC
O=C(NC(=S)Nc1ccc(Br)c(Cl)c1)C1CC1 | n | n | n | n | n
Cc1[nH]c(-c2ccc(F)cc2)cc1C(=O)N1CCN(c2cccc(Cl)c2)CC1 | n | 67 | n | n | n
Cc1csc(SCC(=O)NC(=O)NCCC(C)C)n1 | n | n | n | n | n
Cc1cnc(C)c(N2CCN(Cc3nc(-c4ccccc4)no3)CC2)n1 | n | n | n | 50 | n
COc1ccc(C(=O)NNC(=S)NC(=O)c2cccnc2)cc1 | n | n | n | n | n
CC(=O)Nc1cccc(NC(=O)CSc2ccc(-c3ccccn3)nn2)c1 | n | n | n | n | n
CC1CCCN(S(=O)(=O)CCNC(=O)c2ccccc2)C1 (stereo unspecified) | n | n | n | n | n
COc1ccc(C(=O)CC(=O)C(=O)Nc2ccccc2Cl)cc1 | n | 56.1 | n | n | n
CSc1ccc(S(=O)(=O)NCC(=O)OCC(=O)N2CCCC2=O)cc1[N+](=O)[O-] | n | 68 | n | n | n
O=C1C(NS(=O)(=O)c2cccs2)=C(N2CCN(c3cccc(C(F)(F)F)c3)CC2)C(=O)c2ccccc21 | n | 55 | n | n | n
N#Cc1c(-c2c(Cl)cccc2Cl)noc1/C=C/Nc1ccc(C(=O)O)cc1 | n | 59 | n | n | n
